High-throughput results: PubChem BioAssay, Broad Institute
NSD2 inh – inhibitors of human histone methyltransferase NSD2. O96028. NSD2 peptide methylation, AlphaScreen, 120 min. inhibition, % at 12.5 µM. 0.54% of 310,000 active; in the data active = inhibition above about 50%
CASP6 VEID inh – blocks human caspase-6 cleavage activity; P55212; purified caspase-6, Z-VEID-R110 cleavage fluorescence; inhibition, % at 12.5 µM; 0.53% of 350,000 active; AID 686996;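 active = mean inhibition across replicates at least about 35%, with every replicate also reaching that limit, limit read from the data; inconclusive = only one of the two criteria met; inactive = neither criterion met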
Target sequence (P55212 24-179 limits assumed): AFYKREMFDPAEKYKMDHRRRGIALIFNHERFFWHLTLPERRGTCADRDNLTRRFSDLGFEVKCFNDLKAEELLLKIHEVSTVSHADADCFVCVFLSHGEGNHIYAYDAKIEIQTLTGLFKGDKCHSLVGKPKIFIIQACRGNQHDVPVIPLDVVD
Target sequence (P55212 194-293 limits assumed): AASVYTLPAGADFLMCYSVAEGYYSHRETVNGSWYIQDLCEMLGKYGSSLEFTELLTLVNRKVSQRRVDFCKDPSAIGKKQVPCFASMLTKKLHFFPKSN
ALR inh – inhibitors of human sulfhydryl oxidase ALR; P55789; purified ALR, DTT oxidation, H2O2 HRP-luminol luminescence; inhibition, % (no concentration beside the values); 3.8% of 290,000 active;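 active = mean replicate inhibition above about 79%, with every replicate also reaching it, limit read from the data; inconclusive = only one of the two criteria met; inactive = mean below limit and not every replicate reaching it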
Target sequence (P55789 whole entry, looked up): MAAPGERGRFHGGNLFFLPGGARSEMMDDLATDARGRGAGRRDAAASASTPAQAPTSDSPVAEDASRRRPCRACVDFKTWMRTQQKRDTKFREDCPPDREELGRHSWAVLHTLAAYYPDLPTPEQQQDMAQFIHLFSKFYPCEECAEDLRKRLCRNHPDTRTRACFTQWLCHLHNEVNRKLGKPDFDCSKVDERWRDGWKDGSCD
HIV Env fusion – HIV envelope-mediated fusion inhibition. HeLa-JRFL Env/CEM21 cell fusion, luciferase. inhibition, % at 12.3 µM. 1.1% of 360,000 active;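 active = mean replicate inhibition score of at least 50 and every replicate individually at or above 50; inconclusive = only one of the two criteria met; inactive = mean below 50 and not all replicates reaching 50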
PglD DTNB – blocks C. jejuni PglD acetyltransferase activity; inhibition, % at 12.5 µM; AID 602405; 0.098% of 360,000 active; purified PglD enzyme, DTNB colorimetric CoA detection; in the data active = inhibition above about 16%, passing the limit was not always enough; inconclusive = no clear call, values can overlap the other calls
F508del corr – CFTR F508del correction in bronchial cells; 0.36% of 350,000 active; AID 720511; CFBE cells, YFP halide quenching; stimulated with forskolin plus potentiator P3; % fluorescence drop versus neutral controls; activity (quench increase), % at 7.58 µM;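 active = mean added fluorescence quench of at least 8% versus neutral control, with both replicates also reaching 8%; inconclusive = only one of the mean or replicate conditions met; inactive = mean below 8% and not both replicates reaching 8%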;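 also: cells transiently co-express mutant CFTR-F508del with the halide-sensitive YFP; corrector assay measuring rescue of mutant channel to the surface after 24 h compound exposure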
Each line names hits and unclear results; the compound was inactive in the other large screens; [ ] = dose if it differs, or a comment. Sampled rows, rich in hits. Any-hit rate of the full collection: about 4.1%.

COc1ccccc1-c1ccc([C@H]2[C@@H](C#N)N(C(=O)C3CCOCC3)[C@H]2CO)cc1	none (no result: NSD2 inh, ALR inh)
CC(C)CN(C(=O)COC(=O)c1cccs1)c1c(N)n(Cc2ccccc2)c(=O)[nH]c1=O	none (no result: ALR inh)
CCOC(=O)c1ccc(N2C(=O)CC(Nc3ccc(O)cc3)C2=O)cc1 (configuration not stated)	ALR inh 97 (no result: PglD DTNB)
C=CCn1c(SCC(=O)c2ccc(O)c(O)c2)nnc1-c1ccc(OC)cc1	ALR inh 91 (no result: NSD2 inh)
CCCNC(=O)N(C)C[C@@H]1Oc2cc(-c3ccc(C)cc3)ccc2S(=O)(=O)N([C@H](C)CO)C[C@H]1C	none (no result: NSD2 inh, ALR inh)
Cc1cc(C)c(S(=O)(=O)N2CCN=C2c2ccccc2)cc1C	HIV Env fusion 82 (no result: NSD2 inh, CASP6 VEID inh, F508del corr)
CCOC(=O)Cc1cc(=O)n2[nH]c(-c3ccc(Cl)cc3)cc2n1	none (no result: CASP6 VEID inh, HIV Env fusion, PglD DTNB, F508del corr)
Cc1cc(NC(=O)c2cccc(S(=O)(=O)N3CCOCC3)c2)no1	none (no result: CASP6 VEID inh, F508del corr)
O=C(CSc1nc2ccccc2o1)N/N=C/c1ccccc1	none (no result: CASP6 VEID inh, F508del corr)
O=C1C(=Cc2ccccc2O)SC(=S)N1CCCN1CCOCC1	HIV Env fusion 85 (no result: ALR inh)
CNC(=O)C[C@H]1CC[C@@H]2[C@H](COc3ccc(NC(=O)Nc4cc(C)cc(C)c4)cc3C(=O)N2C)O1	none (no result: NSD2 inh, ALR inh)
COc1cccc(NC(=O)CCCn2c(=S)[nH]c3ccccc3c2=O)c1	ALR inh 83.1 (no result: CASP6 VEID inh, F508del corr)
C[C@@H]1CN([C@H](C)CO)C(=O)c2cccc(NS(C)(=O)=O)c2O[C@@H]1CN(C)S(=O)(=O)c1ccc(F)cc1	none (no result: NSD2 inh, CASP6 VEID inh, ALR inh, PglD DTNB)
COc1cc(C)c(S(=O)(=O)N2CCN=C2c2ccccc2)cc1C	none (no result: CASP6 VEID inh, PglD DTNB, F508del corr)
O=C(NC(=S)Nc1nc2c(s1)CCCC2)c1ccccc1	none (no result: ALR inh, F508del corr)
CO[C@@H]1CN(C)C(=O)c2ccc(NC(=O)C3CC3)cc2OC[C@H](C)N(CCc2ccccc2)C[C@H]1C	none (no result: NSD2 inh, ALR inh, HIV Env fusion, PglD DTNB)
CC(=O)N1[C@H](CO)[C@@H](c2ccccc2)C12CN(C(=O)c1cnccn1)C2	none (no result: NSD2 inh, ALR inh, HIV Env fusion, PglD DTNB)
Cc1nn(Cc2ccc([N+](=O)[O-])cc2)c(=O)n1N(C)c1ncc(C(F)(F)F)cc1Cl	HIV Env fusion 63.5 (no result: CASP6 VEID inh, F508del corr)
COc1ccc(C(=O)N/N=C/c2c(CO)cnc(C)c2O)cc1	none (no result: PglD DTNB)
O=C(Nc1nc2c(s1)CCc1ccccc1-2)c1cccs1	none (no result: CASP6 VEID inh, HIV Env fusion, F508del corr)
CC(C)C[C@H](CO)N(Cc1ccccc1)S(=O)(=O)N(Cc1ccccc1)[C@@H](CO)CC(C)C	HIV Env fusion 109 (no result: NSD2 inh)
COc1ccc(C(=O)Nc2ccc(S(=O)(=O)NC(C)=O)cc2)cc1[N+](=O)[O-]	ALR inh 99 (no result: PglD DTNB)
O=C(NC12CC3CC(CC(C3)C1)C2)N(Cc1ccccc1)Cc1ccncc1	HIV Env fusion 62 (no result: ALR inh)
O=c1c(-c2ccco2)[n+]([O-])c2ccccc2n1OCc1ccccc1F	ALR inh 97 (no result: CASP6 VEID inh, F508del corr)
Cc1ccc(NC(=S)NNc2ccc([N+](=O)[O-])cc2S(=O)(=O)Nc2ccccc2C(=O)O)cc1C	none (no result: CASP6 VEID inh, ALR inh, F508del corr)
O=C(O)CCC(=O)N1N=C(c2c(-c3ccccc3)c3cc(Cl)ccc3[nH]c2=O)CC1c1cccs1 (configuration not stated)	none (no result: PglD DTNB)
CCN(CC)c1ccc(NC(=O)CN2CCN(c3nc(C)cc(C)n3)CC2)cc1	ALR inh 98 (no result: NSD2 inh, CASP6 VEID inh, HIV Env fusion, F508del corr)
O=C(CN1C(=O)NC2(CCCC2)C1=O)Nc1nc2ccc(F)cc2s1	none
CC(=O)c1ccc(Nc2nc(NCCO)nc(OC(C(F)(F)F)C(F)(F)F)n2)cc1	none (no result: CASP6 VEID inh, HIV Env fusion, F508del corr)
Cc1ccc(C(=O)N/N=C/c2cc(Br)ccc2O)cn1	F508del corr 12
CCN(CC)CCn1c2c(c(SCC(=O)Nc3cccc4ccccc34)nc1=O)CCCC2	ALR inh 96 (no result: NSD2 inh)
O=C1c2ccccc2NC(c2ccccc2O)N1O (configuration not stated)	ALR inh 91
C[C@H]1CN([C@@H](C)CO)C(=O)Cc2cc(NC(=O)CCCCCC(=O)Nc3ccccc3N)ccc2O[C@H]1CN(C)S(=O)(=O)c1ccc(Cl)cc1	none (no result: NSD2 inh, CASP6 VEID inh, ALR inh, PglD DTNB)
Cc1ccc(NC(=O)CCN2CCN(C/C=C/c3ccccc3)CC2)cc1	none (no result: CASP6 VEID inh, ALR inh, HIV Env fusion, F508del corr)
C[C@H]1CN([C@@H](C)CO)S(=O)(=O)c2ccc(C3=CCCC3)cc2O[C@H]1CN(C)Cc1ccccc1	HIV Env fusion 57[16.7 µM] (no result: NSD2 inh, ALR inh)
CNc1nc(Nc2ccc(C(C)=O)cc2)nc(OC(C(F)(F)F)C(F)(F)F)n1	ALR inh 100 (no result: CASP6 VEID inh, HIV Env fusion, F508del corr)
CC(=O)Nc1ccc(S(=O)(=O)N(C)CC(=O)Nc2ccccc2N2CCCC2)cc1	ALR inh 99
Cc1ccc(S(=O)(=O)Nc2cccc3c2O[C@H](CN(C)Cc2ccc4c(c2)OCO4)[C@H](C)CN([C@H](C)CO)C3=O)cc1	none (no result: NSD2 inh, ALR inh)
O=S(=O)(C/C(=C/CO)S(=O)(=O)c1ccccc1)c1ccccc1	ALR inh 98.6 (no result: CASP6 VEID inh, F508del corr)
